Inconclusive results are not listed. Calls of active or inactive are those of the source. Calls follow the shape of the dose curve; as a rule, active = well fitted cell-killing curve with a large enough effect; inconclusive = small, poorly fitted or top-dose-only effect, or effect the other way; inactive = flat fitted curve, though single readings scatter.
assay: Compound cytotoxicity measured by an ATP content assay as a counter-screen for lead compounds in human astrocytes; conditions: human astrocytes viability, ATP luminescence; series mostly up to 46.1 µM; activity change, negative = cytotoxicity: at the top concentration
In short: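 Cytotoxicity expressed as percent inhibition of cell viability from ATP-dependent luminescence, read after 10 min at room temperature with 1:1 kit reagent. Compound exposure times matched the primary screens, e.g. 6, 24 or 72 h, in cultured human astrocytes.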

Compound | Potency | activity change, negative = cytotoxicity
CS(=O)(=O)c1ccc(-c2cn3ccccc3n2)cc1 | 8.69 µM (active) | –
NC(=O)c1cccc2[nH]c(-c3ccc([C@H]4CCCN4)cc3F)nc12 | 5.48 µM (active) | –
O=C(CS)Nc1ccccc1 | – | -0.969% (inactive)
O=C(c1ccccc1)c1ccc2n1CCC2C(=O)O (stereo not given) | – | 14.5% (inactive)
CCCCCCCCCCCC(=O)[O][Sn]([CH2]CCC)([CH2]CCC)[O]C(=O)CCCCCCCCCCC | – | 1.27% (inactive)
